The text below walks through data of PubChem BioAssay AID1508600 (Functional Genomics Laboratory (NCATS/FGL), 2020).

Screen size: about 53,000 sequences; about 3,700 (7%) were called active. The full list was thinned out, with actives kept by preference. Values without a mark were called inactive.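 How the source made its calls: active means gene knockdowns whose robust z-score for IL-1 alpha signal is at least 2 or at most -2, so actives lie on both sides; inactive means the rest.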

The nature of the test: Components of the Cytosolic LPS Sensing Pathway: Gene Identification via Genome-wide siRNA Screen. Particulars: RAW264.7 macrophages, IL-1a HTRF, actives lie on both sides, screened at 100 nM (by protocol), cells primed 5 h with Pam3CSK4 first. An excerpt: Non-canonical inflammasome activation by cytosolic LPS is a critical component of the host response to Gram-negative bacterial infection, however we lack a comprehensive understanding of the cellular processes that control this pathway. Here we describe a genome-wide siRNA screen to identify genes regulating the mouse macrophage IL-1 alpha response to cytosolic LPS.
RAW264.7 cells were maintained in complete DMEM media, comprising DMEM with 4.5 g/L glucose, 10% FBS (Gemini Bio-Products, West Sacramento, CA), 2 mM Glutamine (Lonza) and 20 mM HEPES (Lonza), hereafter complete DMEM.
The RNAi screen was conducted in 384-well format using the Ambion Silencer Mouse Genome siRNA Library (#4391425), which consists of three unique, nonoverlapping, nonpooled siRNAs for each of 17,000 gene targets. siRNA reagents ([…]) were stamped into 384-well white flat-bottom microplates (Corning, 3570) using a Velocity11 VPrep liquid handling system (Agilent) integrated into a BioCel robotic platform (Agilent) in columns 1-22, leaving columns 23-24 empty for negative (Ambion, Negative control #1) and positive (mouse Casp4) controls, respectively. The median value of each plate's negative control column was used to normalize sample wells, and the positive control was used to assess transfection efficiency and assay performance.
Lipofectamine RNAiMAX Transfection Reagent ([…]; Invitrogen) was added in […] serum-free, antibiotic-free media to plate wells using a Thermo Scientific Matrix WellMate and Microplate Stacker. Plates were incubated for 45 min at room temperature to allow for the sufficient formation of siRNA-lipid complexes. Cells were seeded at a density of 1x10^4 cells per well in 20 microL media containing 20% (vol/vol) FBS without antibiotics. The final concentration of siRNA in each well was 100 nM. Cells were cultured for 48h at 37 degrees C in 5% CO2 before addition of […] of TLR ligand Pam3CSK4 for 5 hours. The medium was then removed, replaced with […] growth media and cell were transfected with […] of LipidA and TransIT-TKO (Mirus) for 24 hour. At the end of the LipidA treatment, […] of supernatant was transferred to a 384 Greiner Bio-one non-binding low volume plate and […] of IL-1a HTRF reagent (Cisbio, 62MIL1APEH) was added and incubated at room temperature overnight. The plates were read on an EnVision plate reader (PerkinElmer). Cell viability was measured by adding 20ul Cell Titer Glo to the original plate and running a luminescence read on the EnVision. The quantified IL-1a signal for each siRNA gene-targeted well was divided by the median of the negative control wells and multiplied by 100 to achieve a negative control normalized value for each well/siRNA. This normalized value was then used to generate a robust z-score by first taking the log of each value and then by subtracting the median and dividing by the […].
Regarding GCCACAUCCUAUGUGAUGATT against Olfr1349, the z-score is -0.647. Turning to CCAUACAAUAAGAGUGCUATT against Clec4a4, the z-score is 0.936. Consider GGCAUUAGAGCAGAGUCGUTT against Trmu, for which the z-score is -1.29. As to GCAGUAGCGACGAAGGAUGTT against Rnf113a2, the z-score was -2.12 (active). Turning to GGGUUCAAGAUAUCAAGUATT against 4933434E20Rik, the z-score is 1.23.

For GGUGAUAGUACUGUCAGCCTT against Olfr1225, the z-score is -0.517.

For GCUUUUGGUACAGGAUGCCTT against 5830411N06Rik, the z-score was -2.68 (active).

Regarding GGAUCUACGCAAGCAAGCATT against Oxnad1, the z-score was 2.12 (active). On to GGCUUAAUUACACAUGUUCTT against Il6, for which the z-score is -1.09. Consider GGCCAGUCAAGGUUGGAUUTT against Gpr152, for which the z-score was -0.32. Then GGCUUUAAAGAAUGAUUCATT against Cfap97, with 0.197; and “GGAGAAAUCCCUUCACGGUTT against Mas1”, with 0.449.

For GGUGAUAAAGUCAUUCCACTT against Adh1, the z-score is 0.759. For the sequence GGCCACUUCGUGUUCUUUUTT against Hoxa10, the z-score was 2.08 (active). As to “GGUUAUUGGCACUUUUAGATT against Ect2”, the z-score was 0.0504. GGACUACUUUAAGGAUUGGTT against Tfip11: the z-score was -2.97 (active). Regarding GGUGUACGAGAUCCAGGACTT against Eif3l, the z-score is -0.699.

As to CCAAGGACACUAUACAAAUTT against Fank1, the z-score is 0.957. Take GGCCCUAAUUUCAGUAAUATT against Pigv: the z-score is 0.568.

Regarding CGGUAAUCAUUGCUGUUCUTT against H2-K1, the z-score was 1.05. GGACACAAGUUUUCAGAUCTT against Elmod2: the z-score is 3.02 (active). In the case of GGUCACAUUUAAUGUCACATT against Itgam it was -0.789; in that of CCUGUGUCAAUCCUGUGCATT against Ifitm7, 0.0113; in that of GGAAGUAAAGCUCUACAAGTT against Vps28, 0.236.

For the sequence GCCGUCAUCAUGGAAGGUUTT against Bace1, the z-score is 0.0589. Turning to GAAGAGACCUUCACAAAGUTT against Hnrnpll, the z-score was -1.52.

As to GGGCAAACGGAGGAAUGAATT against Slc35g3, the z-score is 2.47 (active). CCUUCAUGCAACAGCUACUTT against Nckap5l: the z-score is -2.57 (active). Then GGCACUGAGGUUGUUCAGGTT against Eif3h, with 0.806.

Consider GGAGGACCAAGAGGACAUUTT against Tbl3, for which the z-score was 0.468. Take GCCAAUUUGACUUGUAAGUTT against Slc22a3: the z-score is 1.4. On to GGAUGUGAAAUUCAAGCUUTT against Dhx34, for which the z-score was -0.457. Consider UUAAGGAAAUGUUCUGUUCTT against Olfr426, for which the z-score is 0.797.

With GUGCAACGUGAGCAAUACGTT against Selenbp2, the z-score was -0.417.

In the case of GGAUGUGUCUCACUUCUUGTT against Th, the z-score was -1.5. For GGCAUUGGAUCUUCAUUUUTT against Slc18a1, the z-score was 2.35 (active). Turning to GGUAAAAACCCAGAGAUGATT against Rem2, the z-score is 0.616. Then GUCUGCAUCACCUUCACCATT against Lhb, with -0.301; and AUGGAAUCCAGUAUAGAGCTT against Cep44, with 0.713; and “GGAACAUCUUUCUUCUCCATT against Abhd4”, with -0.869. With GGUAUUUAGAAACAUCAGUTT against Wls, the z-score was -2.16 (active). In the case of GGUGACCAAGCAGAUAACATT against Prcc it was -1.19; in that of GGGCAAAAUCGUGUCAAGCTT against Dpp9, 0.253; in that of GGAGGUUACAUAACAGGUGTT against Itsn2, 1.86.

With GCCUAUGACUACCUCGAGUTT against Rhob, the z-score was -2.01 (active). In the case of GGGACAAGUGACUGAAUUGTT against Dio3 it was 0.408; in that of GAGACAUCCUCUUCACCAUTT against Olfr495, -1.25.

Take CUAAAUGCCUCCUACCUUUTT against Krtap4-16: the z-score was 1.89. Consider CCCUGGUGACUACGAGAAUTT against Chrna4, for which the z-score is -0.462.

Turning to GGAGAAAUUCUAUGGUAUUTT against 5031434C07Rik, the z-score was 2.18 (active). For GCCUUCUGAUAACCUACUATT against Mefv, the z-score was -1.87. Regarding GGAGAAUGACUAGGUAAUCTT against A130010J15Rik, the z-score was 1.27. Then GGAACAAGAAACCACAAUGTT against Agpat1, with 0.281; and CCUGUUAAUUGAUUACCUUTT against Pla2r1, with 1.03.

Turning to CCUUCUACCUACUUAUUGGTT against Tomm70a, the z-score was 0.178.

In the case of GGUUUCCUGAAGUUUUCAATT against Gnaz, the z-score is 3.08 (active). Turning to CGCAUUUUAGUUCAUCUGUTT against Sowahb, the z-score is -0.669. As to GGACGAGAUGAACAGCCUCTT against Chkb, the z-score was 0.0671. As to GGCGAGUUUUCCUCUUCAGTT against Sync, the z-score is 1.08.

As for GGUUCAAGUGCAUUGCUUCTT against Rab34, the z-score was 0.979. With GGAAAAGUAUCCAUGUCACTT against Impa1, the z-score is -1.75.

For the sequence GGAUCACCAGACCUUUUUCTT against St7l, the z-score was -1.94. For the sequence CCAAUAGUUGUGGACAUGATT against Crisp1, the z-score was 1.82. With GGAACUGUCACAACUGCUATT against Acat3, the z-score is 3.22 (active). In the case of GCUGCUCUGCUAUAAGUAUTT against Kptn, the z-score was -0.269. Regarding GAAAAGUGCACCAUCAGCCTT against Ly6g5b, the z-score was -2.27 (active). Turning to GGAAGUGGUGGCCAUCAAGTT against Stk25, the z-score is 1.08. As to CGGCUUGCUACUUUGGAACTT against Gda, the z-score was 2.55 (active). With GGUCAAGAGGAGGGUACCUTT against Foxred2, the z-score is 0.313.

CCGAAUUUCUCCUAUUGGGTT against Olfr106-ps: the z-score was -0.241. Then GCUUCCAAUUACUUAUCCATT against Phc3, with -0.0705. With GGAUAUCUUCAUAUUGGUGTT against Ces1f, the z-score was 4 (active). As to GCGAAAAAGAUCGUCCUUGTT against Polr3a, the z-score is -0.444. Consider GGGCAACAUUUUUCAGUGCTT against Prox1, for which the z-score was 0.722. With CCCUCCAGUAAAUUUUAAGTT against Sox6, the z-score was 1.7.

Regarding GGCAACAAAUCAAAGCAGCTT against Anxa7, the z-score was 1.4. Turning to GGAUGUGCCUCGGUUGGAUTT against Gulo, the z-score is 0.663. As to GCAAUGUGACCAAGACAAUTT against Prelid1, the z-score is 0.739. As for GGGAUAAAGAGCAAAGAAUTT against Trdv2-2, the z-score was -0.466.

In the case of GGUGAGAGGAAGGAAGAGATT against Pcsk7, the z-score is 2.54 (active).

On to GGAGAAGAUAGAAGCUGAGTT against Rad23a, for which the z-score was -1.66. Turning to GGCUCCUAACUCACUGGGATT against Ormdl1, the z-score was 0.0548. As for GGGAGCAAAAGCUUUACUUTT against Prl3c1, the z-score is 2.25 (active). As to GGGCAAACCCAAGACCUUATT against Sgms2, the z-score was -0.0749. Take GGAACAAGAAGACUGUGAATT against Pcnt: the z-score was -0.519. With GGACGAAGAGGAGAAAGAGTT against Ccdc184, the z-score was -1.25. As for GCAAUGGACUGACAUGUCATT against Csdc2, the z-score is -0.339. Take GGAAAAGGUCAUUAUCAUUTT against Hsf3: the z-score was -2.11 (active).

For CGAACUUCCAAAAAGUUCATT against A430005L14Rik, the z-score was -0.498. Then GAAACUUUGAGUCCUCCAGTT against Dop1b, with 3.22 (active); and GCCUUCCACUACCUUACGUTT against Kcnk3, with 0.067; and GGCUUUUUCUACAUGCGCCTT against Olfr1104, with -0.236. For the sequence GGAGACUGUAGACUUAAAGTT against Rnf25, the z-score is -1.24. Then GCUGUAAGCUACCGUCUGUTT against Panx2, with 1.54. Then GGCAACUAUAAGUACAUAGTT against Gsta3, with 3.87 (active); and CGUAAGUGGACGACGGUUCTT against Kcnd3, with 0.106.

On to GCACCUUCCAUCGGAAUGCTT against Tyw5, for which the z-score was -0.269.

In the case of GGUUAUUCUGGCUAUGGGCTT against Taf15, the z-score was -2.22 (active). In the case of GGCUCUCUUUAGAACAGACTT against Rad17 it was 0.479; in that of GGGUCAAAUCUGACUGCAUTT against Klf10, 0.501. In the case of “GGACUUUCUGAUGGACUUGTT against Sapcd1” it was 1.59. Turning to GCCACAACAACUUGAGCAGTT against Amigo1, the z-score is 2.36 (active). On to GACACCUACUUCAUUGGCCTT against Olfr1245, for which the z-score was -1.23. In the case of GGCUGACUUUCUGUCACAGTT against Olfr655, the z-score is 1.03. For CCCACUGCCAAGUACAAUGTT against Dmwd, the z-score is 1.44.

Turning to GGCAAAAAUGAGAAAGAGATT against Hebp2, the z-score is -0.643. Then GGAAGAACUUGUCUCUUUUTT against Tmtc2, with 0.501. For the sequence GGGAAAGAAUUGGAUUGAATT against N4bp2l1, the z-score was -2.31 (active).
